Sm TGR inh: S. mansoni TGR enzyme inhibition. Potency, µM (highest dose often 114 µM), without a hit: at the highest dose activity change, negative = inhibition, actives largely listed as inhibitors. purified TGR, DTNB reduction, TNB absorbance 405 nm. AID 485364. Q962Y6. 3% of 360,000 active; further: potency means the concentration at half of the fitted maximal effect; nearly all actives have a fitted effect of over 60% in size
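First, TGR (20 nM dispensed) and NADPH were mixed with compound. Second, a 15 min room-temperature incubation followed. Third, further NADPH and then DTNB were added to start the reaction. Finally, TNB absorbance was monitored kinetically.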
Pf growth 48h: inhibits P. falciparum growth in the first generation, 48 h. Potency, µM (highest dose often 28.7 µM), for inactives: at the top dose activity change, negative = inhibition, hits mostly inhibitors. P. falciparum luciferase growth in erythrocytes, 48 h. AID 504832. 5.9% of 310,000 active; further: potency means the concentration at half of the fitted maximal effect
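Compounds are pin-transferred into medium, infected erythrocytes (2% hematocrit, 0.1% parasitemia final) are added, and plates sit one parasite generation at 37 C in 5% CO2. Detection reagent is then added and luminescence measured.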
Giardia FBPA inh: inhibitors of Giardia lamblia fructose-1,6-bisphosphate aldolase | 0.71% of 290,000 active | Potency, µM (series often up to 59.6 µM), inactives show at the highest dose activity, negative = inhibition, actives largely listed as inhibitors | purified Giardia FBPA | AID 2451; further: potency means the concentration at half of the fitted maximal effect; nearly all actives have a fitted effect of over 55% in size
Target sequence (A8B2U2 whole entry, looked up): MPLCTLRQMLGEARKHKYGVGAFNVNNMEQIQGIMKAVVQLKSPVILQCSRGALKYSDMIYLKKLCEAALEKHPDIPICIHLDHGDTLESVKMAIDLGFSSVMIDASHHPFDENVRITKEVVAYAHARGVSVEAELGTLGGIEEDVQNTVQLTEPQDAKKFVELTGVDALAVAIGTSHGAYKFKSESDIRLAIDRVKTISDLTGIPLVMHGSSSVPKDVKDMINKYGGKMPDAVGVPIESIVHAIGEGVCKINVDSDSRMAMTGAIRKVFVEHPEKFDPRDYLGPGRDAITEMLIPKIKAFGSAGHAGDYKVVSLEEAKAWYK
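Giardia FBPA (40 nM reagent) was preincubated 10 min at RT with compound (up to 57.5 uM final), then substrate plus GAPDH/TPI/NAD/arsenate coupling system with diaphorase/resazurin was added; resorufin fluorescence (525/598 nm) was read after 20 min.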
Pf growth 96h: P. falciparum growth inhibition at 96 hour, primary screen for plastid delayed-death inhibitors. P. falciparum luciferase reporter growth, 96 h. Potency, µM (titrated, usually from 28.7 µM), for the others: at the highest dose activity change, negative = inhibition, hits mostly inhibitors. 6.9% of 320,000 active; further: potency means the concentration at half of the fitted maximal effect
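Delayed-death screen, second-generation endpoint: infected erythrocytes, 2% hematocrit, 0.05% parasitemia final; 96 hours at 37 C, 5% CO2; luciferase detection reagent; luminescence decrease equals reduced growth.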
HCMV inh: human cytomegalovirus inhibition | activity change, negative = inhibition, % at 57.5 µM | HFF cells, HCMV-luciferase reporter, 72 h; stronger effect = lower value | 4.5% of 410,000 active; in the data active means activity change below about -60%; inconclusive means no clear call, values can overlap the other calls; inactive means above about -39%
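Two compound doses tested in HFFs infected with HCMV-luciferase, MOI 1 PFU/cell, 72 h at 37C. Lysate luminescence read with OneGlo; data normalized against buffer-only and 10uM Salinomycin inhibitor controls.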
* = called active by the depositor; ? = inconclusive; . = no result given; ! = not confirmed by another sample; [ ] = another dose, or the depositor's remark. Sampled rows, rich in hits. Any-hit rate of the full collection: about 14%. Unless noted, the call rests on the fitted dose curve; in most records, active means well fitted curve in the direction sought with a large enough effect; inconclusive means small, poorly fitted or top-dose-only effect, or another doubt; inactive means no such curve, though single readings can be large; an effect the other way counts as inactive or inconclusive. On the % scale 0 is the no-effect control and ±100 the full control effect.

SMILES	Sm TGR inh	Pf growth 48h	Giardia FBPA inh	Pf growth 96h	HCMV inh
CCCCCCn1nc(C(=O)Nc2nc3c(s2)CCCC3)c2ccccc2c1=O	6%	?	-2%	?	-33
Cc1ccc(C(C)NC(=S)NCc2ccc(F)cc2)cc1C (centres undefined)	2%	-18%	-1%	-2%	-82*
CCC[C@@H]1CCCO[C@@](C(=O)NCc2cc(C)n(C)n2)(C(F)(F)F)C1	.	.	4%	.	-2
Cc1ccc(NC(=O)c2ccc(F)c(S(=O)(=O)N3CCOCC3)c2)cc1F	0%	?	2%	36%	-69*
CCOC(=O)C1CCN(C(=O)c2cccc(Cl)c2)CC1	-2%	-8%	2%	7.4µM*	-2
CCc1cc(C(c2ccccn2)N2CCN(C)CC2)c(NC(=O)c2ccccc2)s1 (centres undefined)	11µM*	?	5%	?	-1
CCc1ccc(NC2=CC(=O)CC(C)(C)C2)cc1	7%	-4%	2%	-2%	-9
Cc1ccc(-c2cn(CCC(=O)O)c(=O)cn2)cc1	.	.	.	.	-9
Cc1ccc(-c2nnc(Nc3ccc(Br)cc3)c3ccccc23)cc1S(=O)(=O)NCC1CCCO1 (centres undefined)	-8%	.	.	.	-25
COc1ccc(N)cc1NC(=O)CN1CCCC1	-24%	6%	1%	0.12µM*	-6
COC(=O)[C@@]1(Cc2ccccc2)C=C[C@@H](C)N1C(=O)c1ccccc1	.	.	-10%	.	.
COc1ccc(C2C3=C(CC(C)(C)CC3=O)Oc3ncn(CCCn4ccnc4)c(=N)c32)cc1 (centres undefined)	3%	9.3µM*	-2%	5.2µM*	-22
COc1ccc2c(c1)CCc1c(C(=O)Nc3cc(OC)c(Cl)cc3OC)noc1-2	-8%	.	.	.	7
Oc1ccc2ccccc2c1CNc1ccc(Br)cc1	0.63µM*	29%[0.00184 µM]	-9%	1%	-16
Cc1cc(C)n2nc(SCC(=O)Nc3ccccc3)nc2n1	2%	17%	-3%	?	-63*!
CCOc1ccc2ccccc2c1/C=N/NC(=O)c1ccncc1	0%	14%	-21%	-20%	-11
O=S(=O)(NCc1ccc(F)cc1)c1ccc(N2CCCCS2(=O)=O)cc1	-13%	.	.	.	-28
CCCCc1ccc(NC(=O)C2(C)Cc3ccccc3C(=O)O2)cc1 (centres undefined)	0%	.	.	.	3
COC(=O)c1ccc(-c2nc(O)c(C)s2)cc1	.	10%	-8%	18%	-65*
CC(C)CC(=O)Nc1cccc(-c2csc(-c3ccccc3)n2)c1	-5%	?	8%	6.6µM*	7
COc1cc(C(=O)NCC2CCCO2)ccc1OCc1ccc(Cl)cc1Cl (centres undefined)	-3%	12µM*	.	12µM*	-37
COC(=O)C1=C(C)N(CC2CC2)C(=NCCN2CCOCC2)N[C@H]1c1ccccc1	-1%	11%	14%	?	.
CCN(C(=O)Cn1c(=O)n2nc(CCn3nc(C)cc3C)nc2c2ccccc21)c1cccc(C)c1	10%	31%	11%	2.6µM*	16
CCOc1cc(S(=O)(=O)N2CC=C(c3ccc(F)cc3)CC2)c(OCC)cc1-n1cnnn1	-22%	7.4µM*	15%	?	3
COCc1c(C(=O)OCC(=O)N2c3ccccc3NC(=O)C2(C)C)oc2ccccc12	-4%	?	-4%	12µM*	7
SMILES	Sm TGR inh	Pf growth 48h	Giardia FBPA inh	Pf growth 96h	HCMV inh
O=C(c1ccccc1)N(Cc1cccs1)C1CCS(=O)(=O)C1 (centres undefined)	-13%	43%	18%	0.37µM*	46
CC(OC(=O)/C=C/c1ccccc1)C(=O)Nc1cccc(C#N)c1 (centres undefined)	3%	?	.	33%	-32
NC(=O)N/N=C/c1cn(-c2ccccc2)nc1-c1cccs1	-4%	?	-3%	?	9
COc1ccc(NS(=O)(=O)c2cc(NC(=O)CCNC(C)=O)ccc2N2CCOCC2)cc1	-2%	7%	.	2%	-12
O=C(Cn1c(=O)oc2ccccc21)N(Cc1ccccc1)C1CCS(=O)(=O)C1 (centres undefined)	12%[11.4 µM]	.	1%	2%	-101*
Cc1cc(N2CCCC2)nc2ccc(NC(=S)NCCCOC(C)C)cc12	20µM*	?	-5%	?	?
C=C1[C@@H](C)C2[C@H](Cc3ccccc3)NC(=O)[C@]23OC(=O)CC[C@H](O)CCC[C@H](C)C/C=C/[C@H]3[C@@H]1O (some centres undefined)	-25%	0.93µM*	-6%	0.37µM*	.
Cc1occc1C(=O)N=Nc1c(O)[nH]c2ccc(Br)cc12	2%	139%	1%	4.1µM*	.
Cc1nn(-c2ccccc2)c(N2CCCC2)c1/C=N/NC(=S)Nc1ccccc1F	-2%	10µM*	10%	?	-61*
CCN1CCc2c(C#N)c(NCc3ccccc3)nc(N(CC)CC)c2C1	-11%	2.6µM*	-23%	0.93µM*	-14
COc1ccccc1Nc1nn2c(=O)c3ccc(C(=O)NCc4cccs4)cc3nc2s1	-3%	.	.	.	-97*
O=C(C=Cc1ccc(O)c(O)c1)NCC(=O)NC(Cc1ccccc1)C(=O)O (centres undefined)	.	.	.	.	-1
CCc1ccccc1NC(=O)CNC(=O)c1cc(C2CC2)nn1-c1ccccc1	-4%	?	.	?	5
N#Cc1ccc(C23CC4(C2)[C@H](CN(CC2CCCCC2)[C@@H]4c2ccccc2)C3c2ccccc2)cc1 (some centres undefined)	11%	?	1%	12µM*	16
FC(F)Oc1ccccc1NC(=S)Nc1cccnc1	22µM*	9%	-6%	-1%	21
CC1CCC2C(=O)N3C(CCC(C)[C@@H]3c3cccc(N4CCOCC4)c3)C(=O)N2C1c1cccc(N2CCOCC2)c1 (some centres undefined)	.	.	1%[12.9 µM]	.	.
Cc1ccc(C)c(NC(=O)C2(C)CC3c4ccccc4C2c2ccccc23)c1 (centres undefined)	6%	?	3%	?	-105*
O=C1[C@H]2[C@@H](c3ccc(F)cc3)N3C(=O)N(c4cccc(Br)c4)C(=O)[C@@]3(Cc3ccc(Cl)cc3)[C@H]2C(=O)N1C1CCCCC1	8%	2.9µM*	-18%	3.3µM*	-20
Cc1sc(NC(=O)c2ccco2)c(CN2CCCCC2)c1C	-1%	?	2%	?	-15
CCOC(=O)C1CCN(C(=O)c2ccc3c(=O)n4nc(Nc5ccccc5OC)sc4nc3c2)CC1	.	.	.	.	8
Cn1c(SCC(=O)N2CCCCC2)nc2cccnc21	0%	30%	4%	13µM*	-11
COCCN(C(=O)CSCc1ccccc1)c1c(N)n(Cc2ccccc2)c(=O)[nH]c1=O	-10%	7%	.	16%	-5
O=C(c1cc(-c2ccco2)nc2ccccc12)N1CCN(c2ccc(F)cc2)CC1	?	?	?	13µM*	61
CCCCC(=O)NC(c1ccc(OC)c(OC)c1)c1c(O)ccc2ccccc12 (centres undefined)	0%	?	0%	12µM*	19
CCOc1ccccc1NC(=O)C(=O)NCC(c1cccnc1)N1CCN(c2ccccc2)CC1 (centres undefined)	4%	.	.	.	-21
Cc1ccc(S(=O)(=O)N2CCC(=O)N(CCOCc3cccc(F)c3)CC2)cc1	0%	13%	-2%	-24%	-7
